Experimental data as given in PubChem BioAssay AID463173 (ICCB-Longwood Screening Facility, Harvard Medical School, 2010).
Out of some 52,000 compounds screened, about 4,300 (8.3%) were called active. The list comes from a sample in which actives are over-represented; it also holds similar structures and randomly drawn compounds. A number with no mark means an inactive call. No stated cut-off is given here; in the data, active means survival mostly below about 52% (no sharp cut-off); inactive means mostly above about 56%.

Test system: DeltatarO mutant
Test: growth inhibition of S. aureus wild type versus tarO mutant, primary screen, teichoic acid synthesis inhibitors, RN4220, OD600 (AID 463173)
Conditions: OD600, 18 h, active compounds read low, screened at 18.75 µg/mL (by protocol)

SMILES	survival
CCc1ccccc1NC(=O)c1c(NC(=O)c2ccccc2)sc2c1CCCC2	42% (active)
CCOc1ccc(C(=O)Nc2ccc3oc(-c4cccc5ccccc45)nc3c2)cc1	60% (active)
CN(C1CCCCC1)S(=O)(=O)c1ccc2c(c1)c(=O)c(C(=O)NCCc1ccccc1)cn2C	79%
CCN(c1cccc(C)c1)S(=O)(=O)c1c(C)nc2sc(C)cn2c1=O	73%
COc1ccc(N2CC(NC(=O)/C=C\c3ccc(OC)c(OC)c3)CC2=O)cc1 (configuration not stated)	55%
CC(C)(C)n1cnc2cc(NS(=O)(=O)c3ccccc3)ccc21	86%
COc1ccc(NC(=O)COc2ccc(S(=O)(=O)NC3CCCCC3)cc2)c(OC)c1	66%
CCOc1cc(-c2nnc(SCC(=O)NCc3ccc(C)cc3)nc2-c2ccc(OC)c(OCC)c2)ccc1OC	78%
Cc1ccc2c(c1)sc1nc(=O)n(-c3ccc(Cl)c(Cl)c3)c(=O)n12	-6% (active)
Clc1ccc(Nc2c(-c3ccccc3Cl)nc3ccc(Cl)cn23)cc1	45%
Cc1cccc(CCNC(=O)c2nc(-c3ccc(Cl)cc3)n3c2CCCCC3)c1	89%
COc1c(C)cc(NS(=O)(=O)c2ccc3c(c2)OCCO3)cc1C	72%
CCOC(=O)c1ccc(NC(=O)CCc2c(C)nc3cc(-c4ccc(OC)cc4OC)nn3c2C)cc1	62%
CCOC(=O)c1c(NC(=O)c2ccc(OC)c(OC)c2)sc2c1CCCCC2	58%
Cc1ccc2c(c1)N(CC(=O)NCCc1ccccc1)C(=O)CO2	45%
C[C@H](NC(=O)OC(C)(C)C)c1nnc(SCc2ccc(Cl)cc2Cl)o1	54%
CCN1CCN(c2cc(C)c3cc(NC(=O)c4cc(Br)ccc4Cl)ccc3n2)CC1	32% (active)
COc1ccc2oc(-c3cccc(F)c3)cc(=O)c2c1	99%
COc1cc(NC(=O)c2cc3ccccn3n2)cc(OC)c1OC	69%
COc1ccc(C2CC(=O)Nc3c2c(=O)[nH]c2nc4ccccc4n32)cc1OC (configuration not stated)	133%
CC(C)c1ccc(NC(=O)CS(=O)(=O)c2cccc3nsnc23)cc1	78%
Cc1cc2c(n1-c1ccc(C(=O)NCc3cccc(Br)c3)cc1)CCC(C)C2 (configuration not stated)	125%
O=C(CSc1nccn1Cc1ccc(Cl)cc1)NC1CCCC1	83%
COc1ccc(-c2nnc(SCCOc3ccccc3C)o2)cc1OC	64%
COc1ccc(NC(=O)c2sc3nc(-c4ccc(OC)cc4)cc(C(F)(F)F)c3c2N)cc1	56%
Cc1ccc(OCC(=O)Nc2ccc3nc(SCc4ccccc4)sc3c2)cc1	81%
c1ccc2c(c1)ncn2CCn1cnc2ccccc21	100%
